Data from publication PMC7826789 (International Journal of Molecular Sciences, 2021).

System: PDPK1

CNc1nc(-c2ccc3c(N)n[nH]c3c2)cc(N2C[C@@H](C(=O)NC3CCCCC3)CC[C@H]2C)n1 [GSK2334470]
Kinases covered: PDPK1
